Pf Dd2 inh: qHTS Primary assay for Inhibitors of Plasmodium falciparum Dd2 growth in vitro. 120,000 tested, 4.3% active. P. falciparum Dd2 growth, SYBR Green, 72 h. Potency, µM (top dose mostly 28.9 µM), for the others: top-dose activity, negative = inhibition, hits mostly inhibitors. AID 1347417, 2020; active means well fitted inhibition curve with a large enough effect;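 further: plate controls were DMSO vehicle for no effect and reference drug for full effect; nearly all actives have a fitted effect of over 65% in size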
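Readout: SYBR Green fluorescence, 485 nm excitation, 535 nm emission, after ~16 h lysis at 37C. Before that, Dd2-infected red cells (2.5% hematocrit) grew 72 h with compound, 29 uM top final concentration.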
An asterisk follows results filed as active; i = inactive; [ ] = dose if it differs, or a comment. The entries come from a sample that favours hits as a whole. Potency means the concentration at half of the fitted maximal effect.

SMILES | Pf Dd2 inh
O=C(CSc1nnc(-c2ccc([N+](=O)[O-])cc2)o1)Nc1ccccc1 | 12%
COc1cccc(CC(=O)NCc2ccc(Cl)s2)c1 | -6%
O=C(c1ccsc1)N1CCC(c2n[nH]c(=O)n2Cc2ccc(F)cc2)CC1 | -4%
Cc1ccccc1NC(=O)CSc1nc2ccc(NC(=O)c3cccs3)cc2s1 | i
CCOc1cc(C2CC(=O)Nc3cc4c(cc32)OCCO4)ccc1O (stereo not drawn) | -12%
COc1ccc(C(=O)Nc2ccc3c(c2)CCCN3S(=O)(=O)c2ccc(C)cc2)cc1 | i
Cc1cccc(CNC(=O)Cn2c(C)ccc(NS(C)(=O)=O)c2=O)c1 | -4%
COc1cc(CN2CCC3(CCNCC3)C2)cc(OC)c1OC | -4%
CCC(=O)N1c2ccccc2CC1C(=O)NCCN1CCN(c2cccc(Cl)c2)CC1 (stereo not drawn) | -23%
CC(C)CCN1CCCC2(CC(Cc3ccccc3)=NO2)C1 (stereo not drawn) | -18%[44.1 µM]
O=C(Nc1nc2n(n1)C(c1ccc(Cl)cc1)C=C(c1ccccc1)N2)c1ccco1 (stereo not drawn) | 13µM*
O=C(Cn1nc2c(cc1=O)CCCCC2)NCc1ccc(C(=O)O)cc1 | -6%
Cc1ccc([S+](=O)([O-])NC[C@@H]2CC[C@H]3C[C@@H]2C3(C)C)cc1 | i
CCOc1ccc(C(=O)NCc2nc3cccnc3n2Cc2ccc(F)cc2)cc1OCC | i
COc1cccc(N2CCN(c3ncnc4onc(-c5ccc(Cl)cc5)c34)CC2)c1 | i
Cc1nn(CCC#N)c(C)c1[C@@H]1C=C[C@@H](NC(=O)NC(C)C)C1 | -6%[44.1 µM]
COc1ccc(CC(=O)NCCc2csc(-c3cccc(C)c3)n2)cc1 | 13µM*
NC(=O)c1ccnc(-c2cc(NCc3ccccn3)nc3[nH]ccc23)c1 | -25%
CCn1ncc(N2CCC(NC(=O)c3ccc(C)c(F)c3)CC2)cc1=O | -19%
Cc1n[nH]c(C)c1C(N)C(=O)N1CC2(C)CN(C)CC(C)(C1)C2O (stereo not drawn) | -7%
CC(C)c1ccc(C2Sc3ccccc3NC3=C2C(=O)c2ccccc23)cc1 (stereo not drawn) | 3.5µM*
CNC(=O)N1CCC(C2CCN(C(=O)Cc3cccs3)C2)CC1 (stereo not drawn) | 31%
Cc1noc(-c2cn(C3CCN(C(=O)c4ccc(F)cc4)CC3)nn2)n1 | i
Fc1ccc(Nc2nc(-c3ccccc3)no2)cc1 | i
Cc1cccc(C(=O)N2CCOc3ccc(CCC(N)=O)cc3C2)c1 | -18%
SMILES | Pf Dd2 inh
CSc1ccc(C2c3c(-c4ccccc4O)n[nH]c3C(=O)N2Cc2ccncc2)cc1 (stereo not drawn) | 13µM*
Cc1ccc(-n2nc3c(N4CCC(C(=O)N5CCC(C)CC5)CC4)nnc(C)c3c2C)cc1 | 0%
c1cc(-c2nc(C3CCOC3)nn2Cc2ccc3c(c2)OCO3)[nH]n1 (stereo not drawn) | -12%
Cc1ccc2c(C(=O)NCCc3cccnc3)cc(NC(=O)C(C)C)cc2n1 | -12%
CCOC(=O)c1ccc2ncc(C(=O)OCC)c(Nc3ccc(C)c(Br)c3)c2c1 | i
c1ccc([C@@H]2CNC[C@H]2COc2ccncc2)nc1 | 40%
Oc1ccccc1CN1CCOC[C@H]1c1ncc(-c2cccc(Cl)c2)[nH]1 | 3.2µM*
Cc1ccc(NC(=O)C2CCN(S(=O)(=O)c3cccs3)CC2)cc1 | -20%
Cc1ccc(Cn2c(C3CCN(C(=O)c4cc(C)cc(C)c4)CC3)n[nH]c2=O)cc1 | 8.9µM*
COCc1nc(C2CCCN(C(=O)NCC(C)C)C2)no1 (stereo not drawn) | -9%
CCn1nccc1C(=O)N1CC[C@H]2C(=O)NCCCCCCN(Cc3ccncc3)[C@@H]2C1 | -3%
Cc1csc(CN(C)C(=O)CN2C[C@@H]3CC[C@H](CC2=O)N3)n1 | 4%
COc1cccc(CC(=O)NCC2Cn3cccc3C(=O)N2C)c1 (stereo not drawn) | 1%
CC1CCCCC1NC(=O)c1ccc2nccn2c1 (stereo not drawn) | 2%[44.1 µM]
COC(=O)c1c(-c2ccc(Cl)cc2)noc1N1CCN(c2ccc(C)cc2C)CC1 | 8.9µM*
Cc1ccc(NC(=O)CSc2nc(-c3ccco3)cc(C(F)(F)F)n2)cc1C | -29%
Cn1cc([C@@H](NC(=O)c2ccccc2N2CCCC2)C2CC(O)C2)cn1 (stereo partly drawn) | -15%
CC(C)c1noc(-c2cn(C3CCCN(C(=O)c4ccc(F)cc4)C3)nn2)n1 (stereo not drawn) | i
Cc1cccc(NS(=O)(=O)c2ccc3[nH]c(=O)ccc3c2)c1C | 8.9µM*

High-throughput results deposited in PubChem by National Center for Advancing Translational Sciences (NCATS).
